Assay outcomes from PubChem.
RORg inh – qHTS for inhibitors of ROR gamma transcriptional activity. Potency, µM (highest dose often 53.6 µM), actives largely listed as inhibitors. Nuclear receptor ROR-gamma (Mus musculus), P51450. Drosophila S2 Gal4-RORgamma UAS-luciferase reporter, 20 h. AID 2551, 2010. 310,000 tested, 5.4% active; also: nearly all actives have a fitted effect of over 60% in size
Target sequence (P51450 whole entry, looked up, the tested form may be a part): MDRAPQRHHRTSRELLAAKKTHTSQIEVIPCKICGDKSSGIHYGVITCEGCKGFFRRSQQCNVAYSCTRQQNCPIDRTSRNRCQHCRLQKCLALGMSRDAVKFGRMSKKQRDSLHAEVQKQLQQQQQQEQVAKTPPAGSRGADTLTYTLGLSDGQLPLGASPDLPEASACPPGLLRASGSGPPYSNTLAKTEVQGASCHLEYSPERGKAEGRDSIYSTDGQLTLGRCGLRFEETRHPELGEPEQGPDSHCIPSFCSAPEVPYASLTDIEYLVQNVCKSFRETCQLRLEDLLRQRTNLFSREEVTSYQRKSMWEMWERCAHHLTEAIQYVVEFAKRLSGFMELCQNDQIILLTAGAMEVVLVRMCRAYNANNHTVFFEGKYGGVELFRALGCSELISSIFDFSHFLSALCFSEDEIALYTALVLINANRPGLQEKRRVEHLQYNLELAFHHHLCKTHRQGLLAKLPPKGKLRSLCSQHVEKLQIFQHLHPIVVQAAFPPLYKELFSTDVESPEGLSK
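A Gal4/UAS one-hybrid system in insect cells: metallothionein-promoter Gal4–ROR gamma fusion plus Photinus luciferase reporter. Copper sulfate 700 uM final, 20 hr ambient incubation, luminescent detection after 10 min with reagent.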
KB-3-1 tox – qHTS assay for MDR1-selective chemotherapeutics: Primary screen using the parental adenocarcinoma cell KB-3-1; KB-3-1 viability, CellTiter-Glo ATP luminescence, 72 h; 400,000 tested, 1.4% active; AID 1347075, 2019; Potency, µM (doses to about 46.1 µM), actives largely listed as cytotoxic; also: nearly all actives have a fitted effect of over 60% in size
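Cytotoxicity in the drug-sensitive parental line KB-3-1 was scored as loss of CellTiter-Glo luminescence following 72 h incubation with compound. Values come from curve fitting of normalized concentration-response data.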
KB-V1 MDR tox – qHTS assay for MDR1-selective chemotherapeutics: Primary screen using the drug-selected MDR subline cells KB-V1. KB-V1 MDR cells viability, CellTiter-Glo, 72 h. Potency, µM (highest dose often 46.1 µM), hits mostly cytotoxic. 400,000 tested, 3.4% active. AID 1347076, 2019; also: nearly all actives have a fitted effect of over 60% in size
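Drug-selected KB-V1 cells, grown in DMEM lacking phenol red with 10% FBS, receive compound titrations; after three days at 37 degrees C, surviving cell ATP is quantified by CellTiter-Glo luminescence and responses normalized and curve-fitted.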
MCF10A rerep – A quantitative high throughput screen for small molecules that induce DNA re-replication in MCF 10a normal breast cells. Potency, µM (doses to about 46.1 µM), most hits filed as activators. MCF 10A DNA re-replication, Hoechst nuclear intensity, 48 h. 350,000 tested, 2.9% active. AID 624296, 2012; also: nearly all actives have a fitted effect of over 50% in size
SW480 rerep – A quantitative high throughput screen for small molecules that induce DNA re-replication in SW480 colon adenocarcinoma cells | SW480 DNA re-replication, Hoechst DNA content imaging, 48 h | Potency, µM (titrated, usually from 46.1 µM), most hits filed as activators | 340,000 tested, 1.8% active | AID 624297, 2012; also: nearly all actives have a fitted effect of over 55% in size
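Per well, 250 cells were exposed to pinned compound for 48 hr. Nuclear DNA was visualised with Hoechst (40 min, 37 C) and total object intensity recorded by fluorescence scanning.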
VP16 counter – VP16 counterscreen qHTS for inhibitors of ROR gamma transcriptional activity; 310,000 tested, 3.5% active; Drosophila S2 Gal4-VP16 UAS-luciferase, luminescence, 20 h; Potency, µM (doses to about 53.6 µM), hits mostly inhibitors;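 also: Gal4-VP16 expression switched on by copper sulfate through the metallothionein promoter; nearly all actives have a fitted effect of over 50% in size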
Large screens that a line does not name were inactive; ! = repeats disagree. An excerpt weighted towards active compounds, which were near 10% of everything screened. Calls follow the shape of the dose curve; as a rule, active = well fitted curve in the direction sought with a large enough effect; inconclusive = small, poorly fitted or top-dose-only effect, or another doubt; inactive = no such curve, though single readings can be large; an effect the other way counts as inactive or inconclusive.

COc1ccc(/C=N/NC(=S)NCC2CCCO2)cc1 (configuration not stated)	RORg inh 2.82µM, VP16 counter 11.2µM
CC(C)c1ccc(CN2CCC2(C)C(=O)Nc2cnc3ccccc3c2)cc1 (configuration not stated)	none (no result: RORg inh, MCF10A rerep, SW480 rerep, VP16 counter)
Cc1nn(-c2ccccc2)c2sc(C(=O)N3CCc4ccccc4C3)cc12	RORg inh inconclusive, KB-V1 MDR tox 18µM, VP16 counter inconclusive
CCC(=O)c1ccc2c(c1)OCCO2	none
Fc1ccc(NC(=S)NCc2cccs2)cc1	RORg inh 11.2µM, KB-3-1 tox inconclusive, KB-V1 MDR tox 18.4µM, SW480 rerep inconclusive, VP16 counter 28.2µM
Cc1ccc2sc(-c3ccc(NC(=O)/C=C\C(=O)O)cc3)nc2c1	MCF10A rerep 23µM, SW480 rerep inconclusive
COc1ccc(-c2oc3ccccc3c2C#Cc2cncn2C)cc1	KB-V1 MDR tox inconclusive, MCF10A rerep 18µM, SW480 rerep inconclusive (no result: RORg inh, VP16 counter)
Cc1cc2nc(-c3ccccc3)cc(=O)n2[nH]1	RORg inh 13µM, VP16 counter inconclusive
CCOC(=O)c1c(-c2ccccc2)csc1NC(=O)c1cc(=O)c2ccc(C)cc2o1	none (no result: RORg inh, MCF10A rerep, SW480 rerep, VP16 counter)
O=C(Nc1nnc(-c2ccccc2SCc2ccccc2)s1)Nc1ccccc1F	SW480 rerep 3.7µM
CC1(C(=O)Nc2ccc(Cl)c(Cl)c2)CCN1C(=O)Cc1ccc(-c2ccccc2)cc1 (configuration not stated)	KB-V1 MDR tox inconclusive (no result: RORg inh, MCF10A rerep, SW480 rerep, VP16 counter)
O=c1c(-c2ccc(Cl)cc2)nc2cnc(N3CCOCC3)nc2n1-c1ccccc1	none (no result: KB-3-1 tox, KB-V1 MDR tox, MCF10A rerep, SW480 rerep)
CCCNC(=S)N1CCC(NC(=O)c2cccc(C)c2)CC1	none
Cc1ccc(C(=O)NC(=S)Nc2cccc(NC(=O)c3ccccc3Cl)c2)cc1[N+](=O)[O-]	RORg inh 5.6µM, VP16 counter 4µM
CCOC(=O)c1ccc(S(=O)(=O)N2CCN(CCC#N)CC2)cc1	RORg inh inconclusive
Cc1cccc(C(=O)/C=C2/c3ccccc3CC(C)(C)N2C)c1	KB-V1 MDR tox 18.4µM
COCc1c(C(=O)N2CCN(Cc3nc4ccccc4s3)CC2)oc2ccccc12	KB-V1 MDR tox 23µM (no result: RORg inh, VP16 counter)
NC(=O)c1cc[n+](CC2=C(C(=O)[O-])N3C(=O)[C@@H](NC(=O)Cc4cccs4)[C@@H]3SC2)cc1	none (no result: KB-3-1 tox, KB-V1 MDR tox)
CCCCCOC(=O)C1=C(C)Nc2nnnn2C1c1ccccc1Cl (configuration not stated)	RORg inh inconclusive, KB-V1 MDR tox 21µM, MCF10A rerep inconclusive, VP16 counter inconclusive
CCC(C)NC(=S)Nc1ccccc1OC (configuration not stated)	MCF10A rerep inconclusive
O=C(NC1=NCCS1)c1ccc(Cl)c(S(=O)(=O)N2CCc3ccccc32)c1	RORg inh inconclusive, KB-3-1 tox inconclusive, KB-V1 MDR tox 13µM, MCF10A rerep inconclusive, VP16 counter inconclusive
CCCCc1ccc(NC(=S)NN2CCOCC2)cc1	none
Cc1ccsc1C1C=C(c2cccc(Br)c2)Nc2ncnn21 (configuration not stated)	RORg inh 7.9µM, VP16 counter inconclusive
Cc1ccc(-c2nn(-c3ccccc3)cc2C2CC(c3cccs3)=NN2C(=O)CCC(=O)O)cc1 (configuration not stated)	none
CC(=O)Nc1ccc(C=NNc2ccc(S(=O)(=O)Nc3ccccc3C(=O)O)cc2[N+](=O)[O-])cc1	none (no result: RORg inh, VP16 counter)
Cc1cccc(NC(=O)C2CCN(S(=O)(=O)c3cccs3)CC2)n1	KB-V1 MDR tox 23.1µM
O=C(CSc1nc2c(cnn2-c2ccc(F)cc2)c(=O)[nH]1)N1CCOCC1	none
COc1ccccc1C(=O)OCc1cc(=O)n2c(C)csc2n1	none (no result: RORg inh, MCF10A rerep, SW480 rerep, VP16 counter)
COc1ccc2nc(C)cc(SCC(=O)N/N=C/c3ccc(O)c(O)c3)c2c1	SW480 rerep inconclusive
COc1cc(/C=C/C(=O)N(C)CC(=O)Nc2ccccc2SC)cc(OC)c1OC	KB-V1 MDR tox 13µM (no result: RORg inh, VP16 counter)
COc1ccc(-c2c(C#N)c(N)nc3c2CCCC3)cc1OC	none (no result: RORg inh, VP16 counter)
COc1ccc(C)cc1Nc1nc2cc(Cl)c(Cl)cc2nc1-n1nc(C)cc1C	none (no result: RORg inh, MCF10A rerep, SW480 rerep, VP16 counter)
CCc1ccc(NC(=O)CCc2ccc(C)o2)cc1	KB-3-1 tox inconclusive, MCF10A rerep 16.4µM, SW480 rerep inconclusive
C=CCc1cc(C)ccc1OCC(O)CN1CCN(c2ccccc2)CC1 (configuration not stated)	none
CC(C)CN(C[C@@H](O)[C@H](Cc1ccccc1)NC(=O)O[C@H]1CO[C@H]2OCC[C@H]21)S(=O)(=O)c1ccc(N)cc1	SW480 rerep inconclusive (no result: KB-3-1 tox, KB-V1 MDR tox)
CC(=O)N1CC(c2ccccc2)C(c2ccc(Cl)cc2)=N1 (configuration not stated)	KB-V1 MDR tox 15µM, VP16 counter inconclusive
CCc1oc2ccccc2c1C(=O)c1cc(Br)c(O)c(Br)c1	MCF10A rerep 7.3µM
C/C(=N\Nc1nc2ccccc2[nH]1)c1ccc2c(c1)OCCO2	RORg inh 7.1µM, KB-3-1 tox inconclusive, KB-V1 MDR tox inconclusive, VP16 counter inconclusive
Cc1cccc(-n2c(C)cc(C(=O)C(=O)Nc3ccccc3F)c2C)c1C	none (no result: RORg inh, MCF10A rerep, SW480 rerep, VP16 counter)
COc1cccc(NC(=S)Nc2ccc(F)cc2)c1	RORg inh 15.8µM, VP16 counter inconclusive
CC(C)=CCC/C(C)=C\COc1c2ccoc2cc2oc(=O)ccc12	none (no result: KB-3-1 tox, KB-V1 MDR tox, MCF10A rerep, SW480 rerep)
COc1cc(=O)n(C)c2c(OC[C@@H](O)C(C)(C)O)cccc12	none (no result: KB-3-1 tox, KB-V1 MDR tox, MCF10A rerep, SW480 rerep)
COCCCNC(=S)N/N=C/c1ccc(N(C)C)cc1Cl	RORg inh 2.2µM, MCF10A rerep inconclusive, SW480 rerep 29µM, VP16 counter 13µM
